The campaign covered roughly 410,000 compounds. About 7,200 (1.8%) were called active. Another 7% or so got no clear call; they are omitted. Shown is part of a subset that was picked to be rich in actives. Values without a mark were called inactive. The call rests on the fitted dose curve; in most records, active means well fitted activation curve with a large enough effect; inconclusive means small, poorly fitted or top-dose-only effect, or another doubt; inactive means no such curve, though single readings can be large or run the other way.
assay: qHTS of TDP-43 Inhibitors; conditions: TDP-43 expressing yeast growth rescue, BacTiter-Glo, 24 h; series mostly up to 46.1 µM; growth rescue (activation): at the top concentration; further: nearly all actives have a fitted effect of over 50% in size; on growth rescue (activation): % of control where 0% means no effect
Excerpt: The goal of this project is to identify new chemical probes capable of reversing the toxicity associated with TDP-43 which is associated with frontotemporal lobar degeneration and amyotrophic lateral sclerosis. These compounds will provide a complementary approach to deciphering the tangled mechanisms of toxicity and protection that we have uncovered through genome-wide genetic screens and are beginning to uncover in a large-scale proteomics analysis with mass spectroscopy.
To this end, a miniaturized assay was developed to be screened against the Molecular Libraries Small Molecule Repository (MLSMR) to discover TDP-43 inhibitors. Please note that in the set-up this yeast-based assay compounds that inhibit as TDP-43, have a read-out as activators.
NIH Chemical Genomics Center [NCGC]
NIH Molecular Libraries Probe Centers Network [MLPCN]
Assay Submitter (PI): Susan Lindquist, Whitehead Institute/MIT
Dispense 2.5 microL yeast galactose medium per 1536-well plate, pin compound, dispense 2.5 microL TDP-43 expressing yeast in galactose medium at OD600=0.02 (pregrown in raffinose medium to mid-log phase) per well, incubate for 24 hr at 30 deg C, and cell growth will be measured using 5 microL of Bactiter/Glo reagent to entire plate and read using Luminescence Protocol in ViewLux.
Potency means the concentration at half of the fitted maximal effect.

First: CCOc1ccc(CNC(=O)c2cc(-c3ccc(Cl)s3)nc3ccccc23)cc1
Second: CCOc1ccc(-n2c(SCC(=O)NCc3ccccc3)nc3n[nH]c(C)c3c2=N)cc1
The “growth rescue (activation)” value of the first is higher: 22.8% for the first, -8.4% for the second.

First: O=C(c1ccco1)n1nc(-c2ccc(Cl)cc2)nc1NCc1ccccc1
Second: O=C(c1ccc(Cl)cc1)n1nc(-c2cccnc2)nc1NCc1ccc(F)cc1
The “growth rescue (activation)” value of the first is lower: 5% for the first, 14% for the second.

Going from Cc1cc(C)cc(NC(=O)Cn2nc(N3CCN(c4ccccc4)CC3)ccc2=O)c1 to Cc1nn(CC(=O)N2CCN(c3cccc(C(F)(F)F)c3)CC2)c(=O)c2cc3sccc3n12, the “growth rescue (activation)” value falls from 20.2% to 7.26%.

Going from Cc1nc2nc3c(cn2n1)C(=O)CC(c1ccccc1)C3 (stereo not drawn) to COC(=O)CN1C(C)=Nc2ccc(Br)cc2C1c1ccccc1 (stereo not drawn), the “growth rescue (activation)” value falls from 13.9% to -3.72%.

First: CC(=O)NNC(=O)c1csc(Cc2c(Cl)sc3ccc(Cl)cc23)n1
Second: O=C(O)COCC(=O)NCc1csc2ccc(Cl)cc12
The “growth rescue (activation)” value of the first is higher: 2.99% for the first, -10.6% for the second.

Going from COc1ccc(-n2c(=O)c3ccccc3n(Cc3ccccc3Cl)c2=O)cc1 to O=C(O)c1c(CNCc2cccc(F)c2)c2ccccc2n1Cc1ccccc1, the “growth rescue (activation)” value rises from 15.2% to 24.3%.

First: C=CCN1C(=O)C(O)(CC(=O)c2ccc(Cl)cc2)c2ccccc21 (stereo not drawn)
Second: CCOC(=O)CN1C(=O)C(O)(CC(=O)c2ccccn2)c2ccccc21 (stereo not drawn)
The “growth rescue (activation)” value of the first is lower: 1.69% for the first, 9.65% for the second.

Going from Cc1ccc(CCN2CC(C(=O)NCCc3ccccc3)CC2=O)cc1 (stereo not drawn) to O=C(CC1Oc2ccccc2NC1=O)NCc1ccc(F)cc1 (stereo not drawn), the “growth rescue (activation)” value falls from 4.24% to -2.06%.

Going from Cc1coc(C)c1C(=O)CC1(O)C(=O)N(C)c2ccc(Cl)cc21 (stereo not drawn) to CC(C)NC(=O)c1nn(-c2ccccc2F)nc1CO, the “growth rescue (activation)” value rises from -11.5% to 2.75%.

First: Cc1nnc(C)n1-c1ccc(C(=O)Nc2cccc(Br)c2)cc1
Second: COc1ccc(C2=NC(c3ccncc3)=Nc3ccc(Br)cc3N2)cc1
The “growth rescue (activation)” value of the first is higher: 3.68% for the first, -1.4% for the second.

Going from CC(C)Cn1c(C2CC(=O)N(c3ccccc3Cl)C2)nc2ccccc21 (stereo not drawn) to CCOC(=O)c1cc2c(=O)n3ccccc3nc2n(CC2CCCO2)c1=NC(=O)c1ccccc1Br (stereo not drawn), the “growth rescue (activation)” value falls from 25.5% to 20.8%.

First: Cn1c(=O)n(Cc2c(F)cccc2Cl)c(=O)c2c1nc1n2CCN1c1ccc(F)cc1
Second: Cc1ccc(-c2nn3c(=O)cc(CN4CCN(S(=O)(=O)c5ccc(Cl)cc5)CC4)nc3s2)cc1
The “growth rescue (activation)” value of the first is lower: 9.24% for the first, 9.9% for the second.

Going from COc1ccc(-c2cc(C(F)(F)F)n3nc(-c4ccccc4)cc3n2)cc1OC to COc1ccc(CCNc2nc3c(-c4cccc(F)c4)nnn3c3ccccc23)cc1OC, the “growth rescue (activation)” value rises from 0% to 17.4%.

Compared with CCCc1cc(=O)n2[nH]c(NCc3ccc(CC)cc3)nc2n1, COc1cccc(C(=O)NCC(=O)OCc2cc(=O)n3ccsc3n2)c1 is lower in “growth rescue (activation)” value: 7.91% for the first, 3.19% for the second.

First: O=C(COC(=O)Cc1ccc([N+](=O)[O-])cc1)NC1CCCCCC1
Second: N/C(Cc1ccc([N+](=O)[O-])cc1)=N\OC(=O)COc1ccc2ccccc2c1
The “growth rescue (activation)” value of the first is lower: 6.3% for the first, 14.2% for the second.

Compared with CCOc1cc(CNC(=O)c2sc3ncnc(N(C)C4CCCCC4)c3c2C)ccc1OC, Cc1cccc(OCCCC(=O)Nc2sc3c(c2C(N)=O)CCC(C)C3)c1 (stereo not drawn) is higher in “growth rescue (activation)” value: 0% for the first, 10.1% for the second.

Going from O=S1(=O)CCOC[C@H](Cc2ccccc2)N1Cc1ccccc1Br to CCC(C)[C@H]1COCCS(=O)(=O)N1Cc1ccc(C)cc1 (stereo partly drawn), the “growth rescue (activation)” value rises from 11.1% to 24.2%.

With CN(O)C(=S)c1ccccc1 the Potency was 3.55 µM (active).
With Cc1cc(C)nc(-n2ncc3c2CC(c2ccc(C(C)C)cc2)CC3=O)n1 (stereo not drawn) the Potency was 28.2 µM (active).
With CNC(=O)c1csc(Cc2c(Cl)sc3ccc(Cl)cc23)n1 the Potency was 20 µM (active).
For Cc1ccc(C(=O)CC2(O)C(=O)N(CCc3ccccc3)c3ccc(Br)cc32)cc1 (stereo not drawn), the Potency was 35.5 µM (active).
In the case of CCCN1C(=O)C(O)(CC(=O)c2ccc(CC)cc2)c2cc(Br)ccc21 (stereo not drawn), the Potency is reported as 25.1 µM (active).
In the case of COC(=O)C1NN=C(C(=O)c2ccc(Br)cc2)C1c1cccc(Br)c1 (stereo not drawn), the Potency is reported as 25.1 µM (active).
For COCCNc1cc(-c2ccccc2)nc2cc(-c3cccc(F)c3)nn12, the Potency was 3.16 µM (active).
In the case of N/C(Cc1ccc([N+](=O)[O-])cc1)=N\OC(=O)C1CCCCC1, the Potency is reported as 20 µM (active).
In the case of O=c1cc(Cn2nnc(-c3ccc(Cl)cc3)n2)nc2sccn12, the Potency is reported as 11.2 µM (active).
In the case of Brc1ccc2c(c1)NC(c1cccnc1)=NC(c1ccccc1)=N2, the Potency is reported as 35.5 µM (active).
In the case of CCCC[C@H]1COCCS(=O)(=O)N1Cc1cccc(Cl)c1, the Potency is reported as 12.6 µM (active).
For COCCCNC(=S)N1CCN(c2nc(-c3cccc(OC)c3)cs2)CC1, the Potency was 14.1 µM (active).

Compound COc1ccc2c(c1)C(c1cccs1)=NNC(c1cccnc1)=N2 has a growth rescue (activation) of -15% [at 9.22 µM].

In the case of CN(C)CCCNC(=S)N1CCN(c2nc(-c3ccccc3)cs2)CC1, the growth rescue (activation) is reported as -17.3% [at 1.82 µM].
